Bioassay records deposited in PubChem BioAssay by The Scripps Research Institute Molecular Screening Center.
MITF inh – human MITF inhibition, primary screen | O75030 | AlphaScreen MITF homodimerization, bead proximity signal | inhibition, % at 2.6 µM | actives 0.91% (n = 650,000); in the data active = inhibition above about 50%;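 also: 0% = vehicle wells with protein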
TEAD-YAP block – TEAD-YAP interaction inhibition; HEK-TIYL cells, TEAD-Gal4/YAP UAS-luciferase luminescence; inhibition, % at 9.12 µM; actives 1.4% (n = 640,000); AID 1259422; in the data active = inhibition above about 32%;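 also: 0% = median of test compound wells and 100% = reference inhibitor wells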
GPR151 activ – activators of human GPR151; PathHunter beta-arrestin GPR151 cells, luminescence; activation, % at 11.2 µM; actives 1% (n = 650,000); AID 1508602; in the data active = activation above about 4.9%;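 also: 0% = median of compound wells and 100% = cells with positive control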
Target sequence (Q8TDV0 whole entry, looked up): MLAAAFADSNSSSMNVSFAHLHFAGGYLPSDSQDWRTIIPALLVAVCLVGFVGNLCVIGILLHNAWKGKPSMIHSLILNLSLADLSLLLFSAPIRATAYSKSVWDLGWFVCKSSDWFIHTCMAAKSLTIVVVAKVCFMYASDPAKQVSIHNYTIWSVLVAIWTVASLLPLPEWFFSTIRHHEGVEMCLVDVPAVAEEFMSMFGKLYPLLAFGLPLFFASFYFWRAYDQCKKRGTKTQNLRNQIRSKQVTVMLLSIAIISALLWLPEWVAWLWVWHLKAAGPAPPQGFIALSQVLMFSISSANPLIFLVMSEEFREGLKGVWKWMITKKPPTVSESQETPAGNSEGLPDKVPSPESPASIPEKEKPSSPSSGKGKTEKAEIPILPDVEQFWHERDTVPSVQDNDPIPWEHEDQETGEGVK
FBW7 act – activators of human E3 ligase FBW7 | AID 1259310 | AlphaScreen FBW7–phospho-cyclin E peptide binding, activator screen | normalized activity (activation), % at 26.1 µM | Q969H0 | actives 0.13% (n = 650,000); in the data active = normalized activity above about 1.9%;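 also: purified mutant Fbw7 with reduced substrate affinity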
An asterisk follows results filed as active. Sampled rows, rich in hits. Any-hit rate of the full collection: about 3.4%.

SMILES	MITF inh	TEAD-YAP block	GPR151 activ	FBW7 act
COc1cccc(C(=O)NCc2nc(-c3ccc(C)cc3)no2)c1OC	-12	5	1	0
Cc1ccccc1-n1nc2c(c1NC(=O)c1cc([N+](=O)[O-])ccc1Cl)CS(=O)(=O)C2	-19	67*	3	0
Cc1ccc(C(=O)Cn2cncn2)cc1	2	4	2	0
COc1cc2ccccc2cc1C(=O)Nc1ccccc1-c1nc2ccccc2[nH]1	-2	7	1	2.6*
C=C1c2cccc(O)c2C(O)=C2C(=O)C3(O)C(O)=C(C(N)=O)C(=O)C(N(C)C)C3C(O)C12 (configuration not stated)	111*	17	-2	0
Oc1c(C(Nc2ccccn2)c2ccc(F)cc2)ccc2cccnc12 (configuration not stated)	9	70*	0	-2
NC(=O)NC(CC(=O)OCC(=O)NCC(F)(F)F)c1ccc(Cl)cc1 (configuration not stated)	-1	-2	1	0
CNC(=O)c1ccc(-c2cccc(OC(F)(F)F)c2)nc1NCCOC	2	-2	0	0
O=C(NCCn1cc(SCC(=O)N2CCCCCC2)c2ccccc21)c1c(F)cccc1F	7	34*	3	-1
COc1cc(C(=O)Nc2ccccc2)c2ccccc2n1	5	24	0	0
CC1(C2CCN(Cc3ccc(F)cc3F)CC2)NC(=O)N(Cc2ccsc2)C1=O (configuration not stated)	-12	-2	0	0
COc1cc(NS(=O)(=O)c2ccc(NC(C)=O)cc2)c(OC)cc1Cl	6	52*	0	0
O=[N+]([O-])c1cccc(N/N=C/c2ccc([N+](=O)[O-])s2)c1	0	39*	-1	0
Cc1ccc(C(=O)Nc2ncc([N+](=O)[O-])s2)cc1	7	82*	-11	0
C=CCN1C(=O)/C(=C\c2ccc(-c3cccc(C(=O)O)c3)o2)C(=O)NC1=S	64*	0	1	-1
CCc1ccc(NS(=O)(=O)c2ccc3c(c2)OCC(=O)N3)cc1	8	7	0	1
O=S(=O)(NC1c2cccc3cccc(c23)C1N1CCN(C(=S)Nc2ccccc2)CC1)c1ccc(Cl)cc1 (configuration not stated)	4	-8	0	2.4*
Oc1ccc(N=Cc2sc3ccccc3c2O)cc1	7	20	2	0
Cc1ccccc1N=CC1=C(O)c2ccccc2C1=O	7	87*	0	0
CC1CCc2c(sc(NC(=O)c3ccco3)c2C(=O)O)C1 (configuration not stated)	-6	33*	-2	0
CCOC(=O)c1ccc(NC(=O)CCSc2ccc(C)cc2)cc1	19	-2	0	0
COc1ccc(C2CC(=O)C3=C(C2)NC(C)=C(C(=O)OC2CCCCC2)C3c2ccc([N+](=O)[O-])cc2)cc1OC (configuration not stated)	14	7	1	0
FC(F)(F)c1ccc(Cn2cnc3c(NCc4nc5ccccc5[nH]4)nc(Nc4ccc5ncccc5c4)nc32)cc1	5	-6	0	1
CC(Nc1ccc(-c2ccccc2C=O)cn1)c1ccccc1 (configuration not stated)	12	-44	1	-1
COc1ccc(C(=O)C(C)Sc2nc(C)cc(=O)[nH]2)cc1 (configuration not stated)	-11	-3	-2	1
SMILES	MITF inh	TEAD-YAP block	GPR151 activ	FBW7 act
Cc1c(C(=O)N/N=C/c2ccc(O)cc2O)nnn1-c1nonc1N	33	75*	2	-1
CCOC(=O)c1sc(N)c(C#N)c1CSc1nnc(-c2ccc(OC)c(OC)c2)o1	-2	44*	-1	0
O=C(c1cccnc1)N1CCN(Cc2ccccc2)CC1	47	9	1	0
Cc1cc2cc(CNC(=O)Cc3ccc(Cl)cc3)ccc2[nH]1	4	-19	0	0
Cc1nnc(NC(=O)CN2CCOCC2)s1	-8	-6	1	0
CCCCNC(=O)CSc1nc2sc(C(=O)OCC)c(C)c2c(=O)n1Cc1ccc(OC)cc1	-14	-2	0	0
CCNc1nc(NC(C)(C)C)nc(SC(C(C)=O)C(C)=O)n1	3	42*	2	0
Cc1ccc(N2CC(C(=O)Nc3ccc(F)c(Cl)c3)CC2=O)cc1 (configuration not stated)	0	0	-1	0
O=C1c2ccccc2C(=O)c2c(O)c([N+](=O)[O-])cc(O)c21	8	3	1	0
Cc1sc2ncnc(N/N=C/c3ccc([N+](=O)[O-])o3)c2c1C	8	35*	0	-1
O=C(Nc1cccc(OC(=O)c2ccc(F)c(S(=O)(=O)N3CCOCC3)c2)c1)c1ccccc1	-3	32*	-1	0
O/C(=C\c1ccc2ccccc2n1)c1ccc(O)cc1O	-2	75*	-2	0
O=S(=O)(Cc1ccc(Cl)cc1)N1CCN(Cc2ccccc2)CC1	0	-1	1	1
Oc1c(C(c2ccc(C(F)(F)F)cc2)N2CCCCC2)ccc2cccnc12 (configuration not stated)	9	83*	-1	0
Oc1ccc(CCNc2ccnc(Nc3ccc(-n4ccnc4)cc3)n2)cc1	9	43*	3	0
CCc1ccc(NC(=O)c2cc3cccnc3n(C)c2=O)cc1	7	-1	0	1
Cc1ccc(CNCc2ccc(N3CCOCC3)cc2)cc1	55*	6	4	0
O=C(C1CCN(Cc2ccccc2F)CC1)N1CCc2ccccc2C1	49	6	-1	0
Cc1cc(NS(=O)(=O)c2cc3c(cc2C)NC(=O)CO3)ccc1Br	12	3	1	0
CCOC(=O)c1c(NC(=O)c2cc3n(n2)C(C(F)(F)F)CC(c2ccco2)N3)sc2c1CCCCC2 (configuration not stated)	-5	-4	1	0
COc1cccc(-n2c(SCC(=O)Nc3nccs3)nnc2-c2cccnc2)c1	4	-3	-1	0
CCn1c(=O)c2cc(C(=O)Nc3ccsc3C(=O)OC)sc2c2ccccc21	7	9	4	0
C=CCc1cccc(/C=N/NC(=O)C[n+]2ccccc2)c1O	29	60*	-1	0
O=C(/C=C/c1cccc([N+](=O)[O-])c1)N1CCCCC1	-8	-26	0	-2
c1ccc(Nc2nc(-c3ccc4ccccc4c3)cs2)nc1	1	-66	-1	0
O=C(CNC(=O)C(c1ccccc1)c1ccccc1)NC1CCCCCC1	-3	-1	0	0
CCc1ccccc1NC(=O)c1cc(S(=O)(=O)NCc2ccccc2)ccc1F	9	14	0	0
O=C(c1cccnc1)N1CC[C@H]2[C@H](CCC(=O)N2CCCn2ccnc2)C1	-7	5	0	0
